# High-throughput results deposited in PubChem by several laboratories.
# Compounds with a hit are over-represented: about 2.4% of the library has one in this group of screens.
# SENP7 block – SENP7 protease inhibitors, primary screen, biochemical, luminescence, uHTS | Sentrin-specific protease 7 (Homo sapiens), Q9BQF6 | recombinant SENP7, Z-RLRGG-aminoluciferin luminescence, 40 min | inhibition, % at 5 µM | 1.5% of 330,000 active;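 active = inhibition above about 50% at the single test dose, limit read from the data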;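 also: plate controls were DMSO with enzyme for no effect and no enzyme buffer wells for full effect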
# Target sequence (Q9BQF6 706-1050 limits assumed): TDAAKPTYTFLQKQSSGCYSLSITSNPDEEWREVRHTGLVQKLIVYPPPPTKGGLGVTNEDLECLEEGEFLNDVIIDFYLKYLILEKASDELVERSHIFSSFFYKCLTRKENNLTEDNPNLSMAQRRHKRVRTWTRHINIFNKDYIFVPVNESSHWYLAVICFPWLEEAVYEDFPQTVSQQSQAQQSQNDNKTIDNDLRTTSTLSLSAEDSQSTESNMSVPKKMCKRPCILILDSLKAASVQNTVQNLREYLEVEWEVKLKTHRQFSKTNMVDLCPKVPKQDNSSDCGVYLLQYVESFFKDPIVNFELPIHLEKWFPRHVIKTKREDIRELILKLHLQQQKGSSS
# SENP8 block-1 – human SENP8 protease inhibitors, primary screen, biochemical, fluorescence, Nedd8 protein substrate, uHTS | Sentrin-specific protease 8 (Homo sapiens), Q96LD8 | recombinant SENP8 | inhibition, % at 20 µM | 0.64% of 360,000 active; in the data active = inhibition mostly above about 40%, no sharp cut-off; inactive = mostly below about 27%
# SENP6 inh – SENP6 protease inhibitors, primary screen, biochemical, luminescence, uHTS. Sentrin-specific protease 6 (Homo sapiens), Q9GZR1. Recombinant SENP6 catalytic domain, aminoluciferin luminescence. inhibition, % at 10 µM. 1.8% of 330,000 active;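 active = inhibition above about 50% at the single tested dose, limit read from the data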;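 also: plate controls were DMSO wells with enzyme for no effect and DMSO wells lacking enzyme for full effect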
# Platelet DG rel – inhibitors of platelet dense granule secretion, primary screen, cell-based, MLPCN, human platelets | human platelet-rich plasma, SFLLRN dense granule ATP release, luminescence | inhibition, %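 (compounds screened at 7.5 µM in platelet-rich plasma)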 | 0.22% of 300,000 active;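 active = mean replicate score, as percent of positive control, at or above 50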
# SENP8 block-2 – SENP8 protease inhibitors, primary screen, biochemical, luminescence. purified SENP8, Z-RLRGG-aminoluciferin cleavage. Sentrin-specific protease 8 (Homo sapiens), Q96LD8. AID 2540, 2010. 1.2% of 330,000 active. inhibition, % at 10 µM; in the data active = inhibition above about 50%
# SENP8 conf – SENP8 protease inhibitors, retest, confirmation, biochemical, luminescence, single concentration; shares compounds with SENP7 block; Recombinant SENP8, Z-RLRGG-aminoluciferin luminescence, 60 min; inhibition, % at 12.5 µM; 40% of 6,200 active;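 active = mean inhibition across replicates above about 50%, limit read from the data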
# SENP6 conf – SENP6 protease inhibitors, confirmation, biochemical, luminescence, single concentration. shares compounds with SENP7 block. recombinant SENP6, Z-RLRGG-aminoluciferin luminescence. inhibition, % at 12.5 µM. 58% of 6,200 active. AID 488915, 2010
# SENP7 confirm – SENP7 protease inhibitors, retest, confirmation, biochemical, luminescence, single concentration; shares compounds with SENP7 block; recombinant SENP7, Z-RLRGG-aminoluciferin luminescence, 40 min; inhibition, % at 12.5 µM; 69% of 6,200 active
# Casp3 SENP sel – caspase-3 protease inhibitors, confirmation, selectivity assay for SENP inhibitor project, biochemical, single concentration; shares compounds with SENP7 block; purified caspase-3, Z-DEVD-aminoluciferin luminescence, 60 min; inhibition, % at 12.5 µM; 60% of 6,200 active;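 active = mean inhibition above about 50%, limit read from the data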;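 also: plate controls were enzyme with DMSO for no effect and wells without caspase-3 for full effect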
# Target sequence (P42574 28-227 limits assumed): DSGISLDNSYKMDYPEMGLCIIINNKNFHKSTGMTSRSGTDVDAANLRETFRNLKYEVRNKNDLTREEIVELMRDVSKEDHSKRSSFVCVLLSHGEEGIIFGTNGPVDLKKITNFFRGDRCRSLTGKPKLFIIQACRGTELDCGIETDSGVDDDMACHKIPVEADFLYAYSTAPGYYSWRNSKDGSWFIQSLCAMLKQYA
# SENP luc ctr – luminescence interference (SENP counter-screen). 39% of 6,200 active. Pre-incubated SENP8/Z-RLRGG-aminoluciferin, luciferase luminescence interference. inhibition, % at 12.5 µM. shares compounds with SENP7 block;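 active = mean inhibition above about 50% when retested at one dose, limit read from the data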;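 also: plate controls were DMSO wells with completed reaction for no effect and substrate without enzyme for full effect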
# Active calls of the source: *; ? = inconclusive; / = not tested or not shown.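 The calls were made as follows, unless noted: active = mean inhibition above about 50% in the one-dose retest (limit read from the data); inactive = the rest.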
SMILES,SENP7 block,SENP8 block-1,SENP6 inh,Platelet DG rel,SENP8 block-2,SENP8 conf,SENP6 conf,SENP7 confirm,Casp3 SENP sel,SENP luc ctr
CC(C)CN1C(=O)c2ccc(C(=O)Nc3ccccc3C(=O)O)cc2C1=O,43,22,87*,6,82*,88*,88*,98*,88*,89*
Clc1ccccc1-c1nc(-c2ccccc2)n[nH]1,74*,6,74*,-10,53*,-6,57*,85*,62*,66*
O=C(c1ccc(F)cc1)c1cc2ccccc2o1,67*,18,84*,-7,51*,7,46,84*,57*,18
CC1=NN(C(N)=S)C(=O)C1N=Nc1c(Cl)cc([N+](=O)[O-])cc1Cl (configuration not stated),82*,47*,98*,-2,95*,96*,96*,101*,95*,65*
CCC(=O)c1cc(F)c(N2CCN(S(=O)(=O)c3ccccc3)CC2)cc1C,52*,6,-1,5,-8,8,12,10,4,0
O=C(COc1ccccc1)Nc1nccs1,6,-4,75*,14,61*,-3,61*,90*,90*,74*
COc1ccccc1NC(=O)Cc1cccc2ccccc12,12,6,-35,-9,2,/,/,/,/,/
CCOC(=O)c1c(N)sc(C(=O)Nc2ccccc2F)c1C,78*,-73,81*,23,74*,63*,63*,88*,67*,33
Cc1noc(C)c1S(=O)(=O)Nc1ccc(O)c2c(=O)cc(-c3ccccc3Cl)oc12,8,21,-15,0,-11,/,/,/,/,/
CCOc1ccccc1NC(=O)Nc1ccc2c(c1)OCO2,85*,-1,86*,4,72*,4,81*,97*,79*,79*
O=S(=O)(c1cccs1)N1CCN(c2ccccc2)CC1,7,3,-11,0,0,/,/,/,/,/
Fc1ccccc1Nc1nc2ccccc2o1,97*,20,99*,58*,94*,97*,98*,102*,97*,96*
O=C(C1CCC(CNc2c(N3CCCCC3)c(=O)c2=O)CC1)N1CCCC1 (configuration not stated),5,28,-18,5,-3,/,/,/,/,/
CCOc1ccc2nc(NC(=O)Nc3cccs3)sc2c1,40,-5,68*,-10,57*,51*,61*,82*,32,38
CC(=O)Nc1ccc(-c2ccnc3c2CC(C(=O)NCc2ccccc2)O3)cc1 (configuration not stated),/,-15,/,/,/,/,/,/,/,/
COc1ccc(S(=O)(=O)NCCC(C)C)cc1OC,88*,-4,-5,1,-8,14,13,9,2,3
Cc1nc2ccccc2c(=O)n1NC(=O)c1cc(Br)ccc1Cl,-2,16,7,3,0,/,/,/,/,/
O=C(O)c1cccc(COc2ccc(CO)cc2Cl)c1,100*,7,97*,14,96*,98*,100*,104*,98*,99*
O=C(/C=C/c1ccc(Br)cc1)NC(=O)c1ccccc1O,64*,-32,87*,0,78*,-4,55*,79*,10,24
Cn1cccc1C(=O)C(=O)Nc1ccccc1,94*,24,92*,21,80*,89*,90*,100*,95*,88*
COc1ccccc1Oc1ccc(N/C=C/C(=O)c2ccco2)cc1,57*,-197,85*,8,55*,88*,89*,100*,81*,76*
COc1ccc(NC(=O)n2ncc3c(C)cccc32)cc1,61*,33,74*,4,72*,84*,83*,95*,63*,73*
O=C(O)c1cccc(COc2ccc3c(c2)CCC3)c1,99*,25,97*,-2,97*,11,101*,104*,99*,100*
COc1ccc(N=C(C)C2=C(O)c3ccccc3C2=O)cc1,77*,16,87*,-9,73*,30,74*,71*,39,12
CN(C)CCCNc1cc(O)c2ncccc2c1,44,-12,74*,/,48,19,62*,25,90*,-7
SMILES,SENP7 block,SENP8 block-1,SENP6 inh,Platelet DG rel,SENP8 block-2,SENP8 conf,SENP6 conf,SENP7 confirm,Casp3 SENP sel,SENP luc ctr
CN(C)Cc1nc2ccccc2c(=O)n1Cc1nc(-c2cccc([N+](=O)[O-])c2)cs1,5,23,15,-2,1,/,/,/,/,/
COc1ccccc1Oc1ccc(NC(=O)Cc2ccccc2)cc1,6,17,-12,4,0,/,/,/,/,/
Cc1nc2cc(-c3ccc(F)cc3)[nH]n2c(=O)c1C,8,-86,19,3,4,/,/,/,/,/
CC1(C(=O)NCc2cccc3ccccc23)CCN1Cc1ccccc1OC(F)F (configuration not stated),/,8,/,/,/,/,/,/,/,/
Nc1ccc2nc(-c3ccccn3)[nH]c2c1,52*,-406,52*,10,38,42,51*,79*,82*,49
COc1cccc(NC(=O)Nc2nccc(C)n2)c1,55*,1,58*,1,31,30,32,71*,76*,34
CCCCN(C(=O)C1CC(=O)N(c2ccc(OC)cc2OC)C1)c1c(N)n(CC(C)C)c(=O)[nH]c1=O (configuration not stated),4,0,-5,?,0,/,/,/,/,/
CCOC(=O)C1CCCN(C(=O)/C(=C/c2ccco2)NC(=O)c2ccccc2)C1 (configuration not stated),2,-3,-1,-29,-1,/,/,/,/,/
O=C(c1ccc(COc2ccccc2[N+](=O)[O-])o1)N1CCCCC1,-4,20,4,-2,3,/,/,/,/,/
COc1ccc(NC(=O)c2ccc(OC(F)F)cc2)cc1Cl,97*,-3,93*,64*,95*,86*,95*,100*,92*,76*
Cc1cc(C=O)c(C)n1-c1ccc(Oc2ccc([N+](=O)[O-])cn2)cc1,-9,21,-8,-11,-1,/,/,/,/,/
N/C(=N\OC(=O)c1ccoc1)c1ccc(Br)cc1,91*,4,93*,5,84*,76*,71*,94*,75*,70*
CCN1C(=O)c2cccc3c(S(=O)(=O)Nc4ccccn4)ccc1c23,0,-321,-10,0,-1,/,/,/,/,/
